PubChem BioAssay AID774 (SRMLSC, 2007)
About 15 (0.02%) of roughly 65,000 compounds were called active.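 Rule for the calls: active = single-dose screening hits from any of four coupled enzyme assays that gave an IC50 when retested across doses; inconclusive = no clear call, values can overlap the other calls; inactive = the rest.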 Not all results are given here. Non-standard residues stand in square brackets, D forms with d. Residues, ends and D or L forms follow the SMILES beside them. ξ: configuration not given here. ξV = CC(C)C(N)C(=O)O

Experiment: NADH-endpoint coupling enzyme inhibition profiling – biochemical, MLSMR library, artefact control, profiling panel (AID 774);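 note: the DPM-DC format reads NADH fluorescence rather than 340 nm absorbance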
Conditions: coupled PK/LDH NADH assays, four targets; at 10 µM; stronger effect = higher value

| Compound | inhibition |
| --- | --- |
| CC(C)[C@H](NC(=O)Nc1ccc(S(N)(=O)=O)cc1)C(=O)O | 2% (inactive) |
| C/C(N)=C(\C#N)C(=O)NCCc1ccccn1 | 5% (inactive) |
| O=C(Cn1c(=O)sc2ccccc21)Nc1nc2c(s1)CCCC2 | 5% (inactive) |
| c1ccc2c(c1)OCC(c1nn3cnnc3s1)O2 (stereo not drawn) | 3% (inactive) |
| COc1cccc(-c2cc3nc4c(c(N5CCC6(CC5)OCCO6)n3n2)CCCC4)c1 | 4% (inactive) |
| C=CCc1cccc2cc(C(=O)N3CCN(C(=O)OCC)CC3)c(=O)oc12 | 4% (inactive) |
| CCOC(=O)CC1C(=O)NCCN1C(=O)COc1ccc(Br)cc1C (stereo not drawn) | 4% (inactive) |
| Cc1nn(-c2ccccc2)c2[nH]c(C(F)(F)F)cc(=O)c12 | 3% (inactive) |
| O=[n+]1c2c(n([O-])c3cc(Br)ccc31)CCC2 | 5% (inactive) |
| CC(C)CCNc1nc(N2CCCC2)c2c(c1C#N)CCN(C)C2 | 7% (inactive) |
| COc1ccc(N2C(=O)CCC(C(=O)Nc3ccccn3)C2c2ccc(OC)c(OC)c2)cc1 (stereo not drawn) | 2% (inactive) |
| Cc1ccc(S(=O)(=O)c2nc(NCCCn3ccnc3)sc2Cl)cc1 | 6% (inactive) |
| COc1ccc(N(CC(=O)NC(C)(C)C)C(=O)c2ccco2)cc1 | 1% (inactive) |
| CCOC(=O)c1[nH]c2ccccc2c1N=C(C)N(CC)CC | 4% (inactive) |
| COc1cccc2c(C)c(C(=O)O)[nH]c12 | 14% (inactive) |
| COCCCNC(=O)c1c(F)c(F)c(F)c(F)c1F | 5% (inactive) |
| O=C(CCn1c(=O)oc2ccccc21)Nc1ccon1 | 5% (inactive) |
| COc1cc(C2C(C(=O)Nc3ccc(F)cc3)=C(C)Nc3nc(CCCO)nn32)cc(OC)c1OC (stereo not drawn) | 9% (inactive) |
| OCCCN1c2ccccc2Nc2nnc(-c3ccccc3)cc21 | 2% (inactive) |
| C=C1c2cc(CC)ccc2NC(=O)N1c1ccc(C)cc1 | 4% (inactive) |
| CCc1nnc(NC(=O)CCC(=O)O)s1 | 1% (inactive) |
| COc1cc(-c2nnc(Cn3cc(C(F)(F)F)ccc3=O)o2)cc(OC)c1OC | 4% (inactive) |
| CCOP1(=O)C=C(C(C)(C)C)OC1c1ccc(F)cc1 (stereo not drawn) | 5% (inactive) |
| CCN(CC)C(=O)CSc1nnc(-c2ccc(S(=O)(=O)NCc3ccccc3Cl)cc2)o1 | 6% (inactive) |
| CCc1c(C)n([O-])c2c([n+]1=O)CCCCC2 | 4% (inactive) |

| Compound | inhibition |
| --- | --- |
| Cc1noc(NS(=O)(=O)c2ccc(N3CC(O)=C(c4ccccc4)C3=N)cc2)c1C | 4% (inactive) |
| Cn1c(NC(=O)c2ccc3c(c2)OCO3)cc(=O)n(C)c1=O | 7% (inactive) |
| COC(=O)Cc1c(C)c2ccc(OCC(=O)NCc3ccc4c(c3)OCO4)cc2oc1=O | 10% (inactive) |
| O=C(CSc1nc2ncccc2[nH]1)Nc1ccc2c(c1)OCCO2 | 1% (inactive) |
| CNC(=O)CSc1nnnn1-c1ccc(C)cc1C | 2% (inactive) |
| CCC(C(=O)Nc1ncccn1)(C(F)(F)F)C(F)(F)F | 1% (inactive) |
| COc1ccc(C2/C(=C(/O)c3ccccc3)C(=O)C(=O)N2c2ncccn2)cc1OC (stereo not drawn) | 1% (inactive) |
| O=C(COC(=O)c1ccccc1C(=O)c1ccccc1)c1ccco1 | 4% (inactive) |
| Cc1cc(C)n(C(=O)c2ccc(S(=O)(=O)N3CCCC3)cc2)n1 | 4% (inactive) |
| CC1(C)CCCC2=C1CC1C(=O)N(c3ccccc3)C(=O)C1C2 (stereo not drawn) | 6% (inactive) |
| Cc1ccc2cccc(O)c2[n+]1[O-] | 10% (inactive) |
| CCOc1ccccc1-n1c(SCC(=O)N2CCCC2)nnc1-c1ccoc1C | 4% (inactive) |
| O=C(CN1C(=O)C2C3C=CC(C3)C2C1=O)NCC1COc2ccccc2O1 (stereo not drawn) | 8% (inactive) |
| Cn1nnnc1SCc1cc(=O)[nH]c2ccccc12 | 6% (inactive) |
| Cc1cc(OCCN2CCCC2)ccc1C(C)C | 14% (inactive) |
| CC1(C)CC(=O)c2sc(N)nc2C1 | 3% (inactive) |
| CCOC(=O)C1CCN(C(=O)Cn2cc(C#N)c3ccccc32)CC1 | 5% (inactive) |
| COc1ccc(-c2nn(-c3ccccc3)cc2C(=O)Nc2nc(CC(C)=O)ns2)cc1 | 4% (inactive) |
| CCOC(=O)CCCNC(=O)CN1C(=O)NC(CCc2ccccc2)C1=O (stereo not drawn) | 5% (inactive) |
| Cc1ccc(CCn2c3c(c4ccccc42)CN(C)CC3)cn1 | 2% (inactive) |
| CC(C)C1Cc2c(sc3c2c(=O)n(-c2ccccc2)c2nncn32)CO1 (stereo not drawn) | 3% (inactive) |
| CN1c2ccccc2-c2nc3ccccc3n2C1c1ccco1 (stereo not drawn) | 6% (inactive) |
| C=CCn1c(COc2ccccc2)nnc1SCC(=O)NCC(=O)OCC | 3% (inactive) |
| Cc1cccc(OCC(O)Cn2c(=N)n(CCN3CCOCC3)c3ccccc32)c1 (stereo not drawn) | 6% (inactive) |
| C/C(=C\c1ccco1)C1Nc2cccc3cccc(c23)N1 | 10% (inactive) |

| Compound | inhibition |
| --- | --- |
| Cc1cc(NC(=O)Nc2ccccc2)n(-c2ccccc2)n1 | 1% (inactive) |
| COc1ccc(Br)cc1/C=N/n1c(C)nnc1C | 6% (inactive) |
| O=C(Nc1ccccc1N1CCN(C(=O)c2ccccc2)CC1)c1ccc2c(c1)OCO2 | 4% (inactive) |
| C=CCNc1nc(C)nc(OC)n1 | 3% (inactive) |
| CCCCC(CC)C(=O)Nc1ccc(Cl)cn1 (stereo not drawn) | 5% (inactive) |
| CC(=O)c1c(N2CCOCC2)nc(=S)n(-c2cc(C)ccc2C)c1C | 5% (inactive) |
| CC(C)CCn1c(CN(C)Cc2ccccc2)nc2c1c(=O)n(C)c(=O)n2C | 8% (inactive) |
| COC(=O)c1ccc(C2CC(=O)Nc3cc(OC)c(OC)cc32)cc1 (stereo not drawn) | 9% (inactive) |
| CCOc1ccccc1NC(=O)C1CCC(CNc2c(N3CCOCC3)c(=O)c2=O)CC1 (stereo not drawn) | 7% (inactive) |
| O=C(CSc1ncccn1)NCCc1ccccc1 | 5% (inactive) |
| COc1ccc(OC)c(NC(=O)CN2CCN(C(=O)c3ccco3)CC2)c1 | 3% (inactive) |
| Cc1cccc(C)c1NC(=O)CCCSc1nnc(-c2ccco2)n1-c1ccccc1 | 3% (inactive) |
| CCOC(=O)c1c(C(C#N)C#N)cc(C)nc1C | 7% (inactive) |
| Cc1cc(C)c(C(=O)CN2C(=O)CCC2=O)cc1C | 5% (inactive) |
| Oc1c(C(c2ccco2)N2CCC3(CC2)OCCO3)sc2ncnn12 (stereo not drawn) | 3% (inactive) |
| CCOC(=O)c1cc2cc(-c3c(C(=O)OCC)oc4cc(O)cc(O)c4c3=O)ccc2o1 | 3% (inactive) |
| O=C(NC1=NCCS1)c1ccc(Cl)s1 | 10% (inactive) |
| c1ccc(-c2noc(-c3cccs3)n2)nc1 | 3% (inactive) |
| CCCOC(=O)Nc1sc2c(c1C(=O)OCC)CCC2 | 5% (inactive) |
| O.O.O.O=S(=O)([O-])OC[C@H]1O[C@@H](O[C@]2(COS(=O)(=O)[O-])O[C@H](OS(=O)(=O)[O-])[C@@H](OS(=O)(=O)[O-])[C@@H]2OS(=O)(=O)[O-])[C@H](OS(=O)(=O)[O-])[C@@H](OS(=O)(=O)[O-])[C@@H]1OS(=O)(=O)[O-].[Al] | 1% (inactive) |
| CC(=O)c1c(C)n([O-])c2ccccc2[n+]1=O | 5% (inactive) |
| Cc1ccc2[nH]c3c(c2c1)CN(C(=O)CN1CCN(c2ccccc2)CC1)CC3 | 3% (inactive) |
| CCn1c(SCC(=O)NCc2ccco2)nnc1-c1ccc(N)cc1 | 3% (inactive) |
| COc1ccc2c3c(c(=O)oc2c1OCC(=O)C(C)(C)C)CCCC3 | 4% (inactive) |
| O=C(O)c1ccc(F)c(S(=O)(=O)Nc2ccccc2)c1 | 6% (inactive) |

| Compound | inhibition |
| --- | --- |
| CC1CN(Cc2nc3c(c(=O)n(C)c(=O)n3C)n2Cc2cccc(Cl)c2)CC(C)O1 (stereo not drawn) | 5% (inactive) |
| CC(=O)NC(C(=O)NCC(N)=O)C(C)C (stereo not drawn) (Ac-[ξV]-Gly-NH2) | 4% (inactive) |
| Cn1c(-c2ccc(C(=O)c3ccccc3)s2)nc2ccccc21 | 6% (inactive) |
| O=C(Oc1ccc2c(c1)CCC2)N1CCOCC1 | 3% (inactive) |
| O=P(c1ccc2c(c1)OCCO2)(N1CCOCC1)N1CCOCC1 | 0% (inactive) |
| CCOc1ccc(OCC)c(NC(=O)C(NS(=O)(=O)c2ccc3c(c2)oc(=O)n3C)C(C)C)c1 (stereo not drawn) | 7% (inactive) |
| O=C(O)CN1C(=O)CC(Cc2ccccc2)C1=O (stereo not drawn) | 1% (inactive) |
| CCCc1cc(=O)oc2c(C)c(O)c(CN3CCCCC3)cc12 | 1% (inactive) |
| CO/N=C(\C(=O)N[C@@H]1C(=O)N2C(C(=O)O)=C(COC(C)=O)CS[C@H]12)c1csc(N)n1 (stereo in doubt) | 0% (inactive) |
| Cc1noc(C)c1S(=O)(=O)N(CC(=O)NCc1ccc(Cl)cc1)c1ccc2c(c1)OCO2 | 9% (inactive) |
| C=CCNC(=O)CCCC(=O)NCC=C | 5% (inactive) |
| CCCn1c(SCC(=O)Nc2cccc(C(=O)OCC)c2)nnc1-c1ccoc1C | 7% (inactive) |
| C=CCOc1nc2c(c(=O)n(C)c(=O)n2C)n1Cc1ccc(Cl)cc1Cl | 8% (inactive) |
| Fc1ccc2nc(Nc3nc4c(s3)CCCC4)sc2c1 | 3% (inactive) |
| C=CCNC(=O)C1CC=CCC1C(=O)O (stereo not drawn) | 4% (inactive) |
| CCO/C([O-])=N/c1c[n+](N2CCOCC2)no1 | 1% (inactive) |
| COC(=O)Cc1csc(Nc2c(C)n(C)n(-c3ccccc3)c2=O)n1 | 8% (inactive) |
| COc1ccccc1C1/C(=C(/O)c2ccc(C)cc2)C(=O)C(=O)N1Cc1ccco1 (stereo not drawn) | 10% (inactive) |
| C=CCc1cccc2cc(C(=O)OCC)c(=O)oc12 | 6% (inactive) |
| Cn1c(=O)c2c(nc(OCc3cccnc3)n2Cc2ccccc2)n(C)c1=O | 3% (inactive) |
| CCOc1ccc(OCC)c(NC(=O)CN(C)S(=O)(=O)c2cccc3nsnc23)c1 | 4% (inactive) |
| O=C(OCC(O)C(O)COC(=O)c1ccccc1)c1ccccc1 (stereo not drawn) | 5% (inactive) |
| c1ccc2c(CNn3cnnc3)cccc2c1 | 3% (inactive) |
